Experimental findings from the supplement of paper PMC10670038 are described below.

Structures are written as SMILES. Counter-ions that a name gives are not always drawn. ± gives the standard deviation of the averaged measurements. Whole data set: some 2,000 compounds, median “relative cell viability vs DMSO, compound + 0.2 uM CuET” near 1, cut for the lowest 2% near 0.25. This excerpt belongs to a sample that is enriched for the lowest values.

The test system of this assay is TE10. Description: relative cell viability vs DMSO, compound + 0.2 uM CuET (fraction); TE10 is an esophageal squamous carcinoma line; higher = less cytotoxic. The conditions noted are these: 2 µM; co-treatment: CuET (bis(diethyldithiocarbamate)copper) 0.2 uM; 48 h. As to the method:
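TE10 ESCC cells (1,000/well, 384-well plates) were treated with Selleck bioactive library compounds at 2 uM combined with 0.2 uM CuET (copper diethyldithiocarbamate) for 48 h. Viability was read by CellTiter-Glo and expressed relative to DMSO wells. Two technical replicates (A, B).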
As for `C=CS(=O)(=O)NC1CCN(C(=O)CNc2cc(I)c(Cl)cc2OC)CC1` [K-Ras(G12C) inhibitor 9], the relative cell viability was found to be 0.699 ± 0.08.
`O=C(NOCC1CC1)c1ccc(F)c(F)c1Nc1ccc(I)cc1Cl`: the relative cell viability was 0.64 ± 0.17.
Then `Cc1cccc(-c2[nH]ncc2-c2ccc3ncccc3n2)n1`, with 1.04 ± 0.0027; and `CN(C)c1ccc(C(=O)NCCCCCCC(=O)NO)cc1`, with 0.322 ± 0.042; and `CC(C)(C)OC(=O)Nc1ccc(-c2cc(C(=O)NCCCCCCC(=O)NO)no2)cc1`, with 0.244 ± 0.003.
Under `O=C(CCCCCCNC(=O)c1cnc(N(c2ccccc2)c2ccccc2)nc1)NO` [Rocilinostat (ACY-1215)] stands 0.8907 ± 0.0072; under `C[C@@H]1COC(Nc2ccc3ncnc(Nc4ccc(OCc5nccs5)c(Cl)c4)c3c2)=N1` [Varlitinib], 1.04 ± 0.086; under `S=C=Nc1cccc(NC(=S)NCCCCNC(=S)Nc2cccc(N=C=S)c2)c1`, 1.2 ± 0.15.
On to `CCn1c(=O)c(-c2ccc(-c3cncs3)cc2Cl)cc2cnc(Nc3ccc(N4CCN(C)CC4)cc3)nc21`, for which the relative cell viability turned out to be 0.183 ± 0.025.
For the molecule `C=CC(=O)Nc1cccc(Sc2nc(Nc3ccc(N4CCN(C)CC4)cc3)ncc2Cl)c1`, the relative cell viability is 0.846 ± 0.02.
Under `C=CCn1c(=O)c2cnc(Nc3ccc(N4CCN(C)CC4)cc3)nc2n1-c1cccc(C(C)(C)O)n1` stands 0.559 ± 0.038; under `COc1cc2ncnc(Oc3cccc(NC(=O)Nc4cc(C(C)(C)C(F)(F)F)on4)c3)c2cc1OC`, 1.1 ± 0.061; under `COc1cc(OC)c(NC(=O)Nc2cc(C)on2)cc1Cl`, 1.1 ± 0.05.
As for `CCN1C(=CC(C)=O)Sc2ccc(OC)cc21`, the relative cell viability was determined as 1.11 ± 0.11.
On to `CC(CCC(=O)NCCS(=O)(=O)O)C1CCC2C3C(O)CC4CC(O)CCC4(C)C3CCC12C` (centres undefined) [Sodium Tauroursodeoxycholate (TUDC)], for which the relative cell viability is 1.24 ± 0.12.
In the case of `O=C1C(Cl)=C(N2CCOCC2)C(=O)N1c1ccc(Cl)c(Cl)c1`, the relative cell viability was 1.17 ± 0.026.
Take `COc1cc(/C=C/C(=O)CC(=O)/C=C/c2ccc(O)c(OC)c2)ccc1O` [Curcumin]: the relative cell viability worked out at 0.656 ± 0.023.
For `COc1cc(/C=C/C(=O)O)ccc1O` [Ferulic Acid], the relative cell viability was 1.21 ± 0.12.
Regarding `COc1ccc(/C=C/C(=O)C2(C(=O)/C=C/c3ccc(OC)c(OC)c3)CCCCC2)cc1OC`, the relative cell viability was 0.238 ± 0.01.
Then `O=C1c2c(O)cccc2C([C@@H]2O[C@H](CO)[C@@H](O)[C@H](O)[C@H]2O)c2cc(CO)cc(O)c21` (some centres undefined) [Aloin], with 1.1 ± 0.12; and `N#Cc1ccc(COC[C@H]2O[C@@H](n3c(NCc4ccc(Cl)c(Cl)c4)nc4c(N)ncnc43)[C@H](O)[C@@H]2O)cc1`, with 0.939 ± 0.0025; and `CCOc1ccccc1OC(c1ccccc1)C1CNCCO1` (centres undefined) [Reboxetine mesylate], with 1.2 ± 0.37.
Then `c1ccc(Cn2c(-c3ccc(OCC(C4CCNCC4)n4c(-c5ccccc5)nc5ccccc54)cc3)nc3ccccc32)cc1` (centres undefined) [Deltarasin], with 0.9797 ± 0.0069.
Regarding `CC1(C)C=C(CN2C/C(=C\c3ccc(F)cc3)C(=O)/C(=C/c3ccc(F)cc3)C2)C(C)(C)N1O`, the relative cell viability came to 0.216 ± 0.0066.
As for `CC(C)(C)Cn1c(N)nc2ccc(-c3[nH]c(C(C)(C)C)nc3-c3ccc(F)cc3)nc21`, the relative cell viability came out at 1.34 ± 0.083.
Under `CCOC(=O)C1=C(C)NC(C)=C(C(=O)OCC)C1c1ccccc1/C=C/C(=O)OC(C)(C)C` [Lacidipine] stands 0.785 ± 0.011.
For `COc1ccc(COc2ccc(Cc3cnc(N)nc3N)cc2OC)cc1`, the relative cell viability worked out at 1.024 ± 0.0044.
In the case of `Cn1c(=O)cc(N2CCC[C@@H](N)C2)n(Cc2cc(F)ccc2C#N)c1=O` [Trelagliptin], the relative cell viability was 1.17 ± 0.22.
As for `CC(C=CC(=O)NO)=CC(C)C(=O)c1ccc(N(C)C)cc1` (centres undefined) [Trichostatin A (TSA)], the relative cell viability was found to be 0.177 ± 0.0076.
For the molecule `CN(C(Cc1ccc(OS(=O)(=O)c2cccc3cnccc23)cc1)C(=O)N1CCN(c2ccccc2)CC1)S(=O)(=O)c1cccc2cnccc12` (centres undefined), the relative cell viability was 0.992 ± 0.046.
In the case of `CC(NC(=O)C(O)c1cc(F)cc(F)c1)C(=O)NC1C(=O)N(C)c2ccccc2-c2ccccc21` (centres undefined), the relative cell viability is 1.07 ± 0.058.
Regarding `CC(C)OC(=O)C1=CN(C(=O)c2ccc(F)c(F)c2)CC(C)(C)c2c1[nH]c1ccccc21`, the relative cell viability is 1.13 ± 0.041.
For the molecule `NNC(=O)c1ccncc1` [Isoniazid], the relative cell viability turned out to be 1.1 ± 0.14.
For the molecule `O=C(/C=C/c1ccc2ccccc2n1)c1ccncc1`, the relative cell viability was 0.186 ± 0.037.
For `O=C(NNc1ccccc1)c1ccncc1`, the relative cell viability worked out at 1.06 ± 0.18.
Take `Cn1c(=O)cc(N2CCC[C@@H](N)C2)n(Cc2ccccc2C#N)c1=O` [Alogliptin]: the relative cell viability was determined as 1.1 ± 0.21.
As for `NCc1c[nH]c(=S)n1[C@@H]1CCc2c(F)cc(F)cc2C1` [(R)-Nepicastat HCl], the relative cell viability stood at 1.121 ± 0.0038.
Regarding `CN(C)CCSSCCNC(=O)C1CCN(C(=O)CSc2ccc(Cl)cc2)CC1`, the relative cell viability was 1.05 ± 0.11.
Under `Cc1cc(N2CCOCC2)cc2[nH]c(-c3c(NCC(O)c4cccc(Cl)c4)cc[nH]c3=O)nc12` (centres undefined) stands 0.799 ± 0.15.
